In the supplement of paper PMC4840960:
± gives the standard deviation of the averaged measurements.

Assays:
[1] = tested on: E18 rat cortical neuron-glia co-culture; assay: fiber score / MBP score (myelination specific beyond OL differentiation) (ratio); higher = more myelination-specific MBP alignment; settings: treatment time: 8 days (DIV5-DIV13)
Outline: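 Reported values are fiber score (continuous MBP fiber length per Olig2+ nucleus) divided by MBP score (thresholded MBP area × intensity per Olig2+ nucleus). They come from primary E18 rat cortical co-cultures treated with library compounds at 1 or 5 µM in myelination medium from DIV5 to DIV13, then fixed in 4 % paraformaldehyde, immunostained for MBP and Olig2 with DAPI, and analysed over four 10X fields per well in duplicate wells.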

[2] = tested on: E18 rat cortical neuron-glia co-culture; assay: myelination (MBP fiber length per Olig2+ nucleus), % of 1 µM DAPT response (DMSO = 0) (% of DAPT); higher = more myelination, active = 50 or more; settings: treatment time: 8 days (DIV5-DIV13)
Outline: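 Rat cortical co-cultures from E18 tissue were dissociated with papain and plated at 20,000 cells/well on 96-well plates coated with poly-d-lysine/laminin. From DIV5 to DIV13, library compounds were added at 1 or 5 µM in myelination medium. After fixation in 4 % paraformaldehyde, cultures were immunostained for MBP and Olig2 and counterstained with DAPI, and four 10X fields were analysed in each of duplicate wells. The myelination value is the length of continuous straight MBP fibers per Olig2+ nucleus, normalised so that 0.1 % DMSO is 0 and a 1 µM positive control is 100.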

For `COc1cc2c(cc1OC)[C@@]13CCN4CC5=CCO[C@H]6CC(=O)N2[C@H]1[C@H]6[C@H]5C[C@H]43` [Brucine], which “fiber score / MBP score” value ([1]; 1 µM) is on record?
Its value is 0.957.

And the “fiber score / MBP score” value ([1]; 5 µM)?
Its value is 0.692.

What about the myelination ([2]; 1 µM) of the same compound?
Its myelination is -6.05 (inactive).

What about the myelination ([2]; 5 µM) of the same compound?
Its myelination is -15.7 (inactive).

Which “fiber score / MBP score” value ([1]; 1 µM) does the source give for `C[C@]12CC[C@H](O)CC1=CC[C@@H]1[C@@H]2CC[C@]2(C)C(=O)CC[C@@H]12` [Dehydroepiandrosterone] here?
The value was 1.25.

And the “fiber score / MBP score” value ([1]; 5 µM)?
The value was 0.965.

What about the myelination ([2]; 1 µM) of the same compound?
The myelination was 18.9 (inactive).

And the myelination ([2]; 5 µM)?
The myelination was -6.07 (inactive).

`CN1CCN(C(=O)O[C@H]2c3nccnc3C(=O)N2c2ccc(Cl)cn2)CC1` [Eszopiclone] was tested. Which “fiber score / MBP score” value ([1]; 1 µM) did it give?
Its value is 0.461.

And the “fiber score / MBP score” value ([1]; 5 µM)?
The value was 0.876.

And the myelination ([2]; 1 µM)?
Its myelination is -5.43 (inactive).

What about the myelination ([2]; 5 µM) of the same compound?
The myelination was 15.5 (inactive).

What does the source list for `COc1ccc2[nH]cc(CCN)c2c1` [5-Methoxytryptamine]?
fiber score / MBP score ([1]; 1 µM): 0.779; fiber score / MBP score ([1]; 5 µM): 0.737; myelination ([2]; 1 µM): -6.66 (inactive); myelination ([2]; 5 µM): -8.85 (inactive)

`CC(C)c1cccc(C(C)C)c1O` [Propofol] was tested. Which “fiber score / MBP score” value ([1]; 1 µM) did it give?
The value was 0.782.

What about the “fiber score / MBP score” value ([1]; 5 µM) of the same compound?
The value was 0.895.

What about the myelination ([2]; 1 µM) of the same compound?
The myelination was -3.16 (inactive).

And the myelination ([2]; 5 µM)?
The myelination was -2.27 (inactive).

Which “fiber score / MBP score” value ([1]; 1 µM) does the source give for `C[C@H]1CCC[C@H](O)CCCCCc2cc(O)cc(O)c2C(=O)O1` [Zeranol] here?
The value was 0.788.

And the “fiber score / MBP score” value ([1]; 5 µM)?
The value was 0.876.

What about the myelination ([2]; 1 µM) of the same compound?
The myelination was -13.7 (inactive).

And the myelination ([2]; 5 µM)?
The myelination was -5.48 (inactive).

How did the “fiber score / MBP score” value ([1]; 1 µM) turn out when `O=C1Nc2ccc(Cl)cc2C(c2ccccc2Cl)=NC1O` (stereo unspecified) [Lorazepam] was run?
The value was 0.711.

And the “fiber score / MBP score” value ([1]; 5 µM)?
Its value is 1.13.

What about the myelination ([2]; 1 µM) of the same compound?
Its myelination is -14.7 (inactive).

What about the myelination ([2]; 5 µM) of the same compound?
The myelination was 15 (inactive).

How did the “fiber score / MBP score” value ([1]; 1 µM) turn out when `CN(C)C(=O)Oc1ccc[n+](C)c1` [Pyridostigmine Bromide] was run?
The value was 0.691.

And the “fiber score / MBP score” value ([1]; 5 µM)?
The value was 0.895.

What about the myelination ([2]; 1 µM) of the same compound?
Its myelination is -14.3 (inactive).

What about the myelination ([2]; 5 µM) of the same compound?
The myelination was -8.88 (inactive).

`CC(=O)O[C@H]1C[C@@H]2CC[C@@H]3[C@H](CC[C@@]4(C)[C@H]3C[C@H]([N+]3(C)CCCCC3)[C@@H]4OC(C)=O)[C@@]2(C)C[C@@H]1[N+]1(C)CCCCC1` [Pancuronium] was tested. Which “fiber score / MBP score” value ([1]; 1 µM) did it give?
The value was 0.692.

What about the “fiber score / MBP score” value ([1]; 5 µM) of the same compound?
The value was 1.04.

And the myelination ([2]; 1 µM)?
The myelination was -11 (inactive).

What about the myelination ([2]; 5 µM) of the same compound?
Its myelination is 2.32 (inactive).

With `CNC(=O)Oc1ccc2c(c1)[C@]1(C)CCN(C)[C@@H]1N2C` [Physostigmine] as the compound, how does the “fiber score / MBP score” value ([1]; 1 µM) read?
Its value is 0.593.

And the “fiber score / MBP score” value ([1]; 5 µM)?
Its value is 0.703.

And the myelination ([2]; 1 µM)?
The myelination was -13.2 (inactive).

What about the myelination ([2]; 5 µM) of the same compound?
The myelination was -9.34 (inactive).

Which “fiber score / MBP score” value ([1]; 1 µM) does the source give for `Cc1ccc(-c2nc3ccc(C)cn3c2CC(=O)N(C)C)cc1` [Zolpidem] here?
The value was 0.967.

What about the “fiber score / MBP score” value ([1]; 5 µM) of the same compound?
The value was 0.776.

And the myelination ([2]; 1 µM)?
Its myelination is -6.37 (inactive).

And the myelination ([2]; 5 µM)?
The myelination was -13.3 (inactive).

What does the source list for `NCCc1ccccn1` [2-(2-aminoethyl)pyridine]?
fiber score / MBP score ([1]; 1 µM): 0.847; fiber score / MBP score ([1]; 5 µM): 0.699; myelination ([2]; 1 µM): -7.37 (inactive); myelination ([2]; 5 µM): -9.08 (inactive)

Which “fiber score / MBP score” value ([1]; 1 µM) does the source give for `O=P1(N(CCCl)CCCl)NCCCO1` (stereo unspecified) [Cyclophosphamide] here?
The value was 0.725.

And the “fiber score / MBP score” value ([1]; 5 µM)?
Its value is 0.547.

And the myelination ([2]; 1 µM)?
Its myelination is -41 (inactive).

What about the myelination ([2]; 5 µM) of the same compound?
Its myelination is -54.7 (inactive).

How did the “fiber score / MBP score” value ([1]; 1 µM) turn out when `CS(=O)(=O)Nc1ccc(Cc2noc(-c3ccc4[nH]cc(CCN)c4c3)n2)cc1` was run?
The value was 0.563.

And the “fiber score / MBP score” value ([1]; 5 µM)?
Its value is 0.612.

What about the myelination ([2]; 1 µM) of the same compound?
The myelination was -19.6 (inactive).

And the myelination ([2]; 5 µM)?
The myelination was -17.8 (inactive).

`N=C(NCc1ccc(Cl)cc1)SCCCc1c[nH]cn1` [Clobenpropit] was tested. Which “fiber score / MBP score” value ([1]; 1 µM) did it give?
The value was 0.723.

And the “fiber score / MBP score” value ([1]; 5 µM)?
The value was 0.822.

And the myelination ([2]; 1 µM)?
Its myelination is -13 (inactive).

And the myelination ([2]; 5 µM)?
Its myelination is 3.66 (inactive).

For `CCC(COC(=O)c1cc(OC)c(OC)c(OC)c1)(c1ccccc1)N(C)C` (stereo unspecified) [Trimebutine], which “fiber score / MBP score” value ([1]; 1 µM) is on record?
The value was 0.423.

What about the “fiber score / MBP score” value ([1]; 5 µM) of the same compound?
Its value is 0.297.

And the myelination ([2]; 1 µM)?
Its myelination is -54.2 (inactive).

What about the myelination ([2]; 5 µM) of the same compound?
The myelination was -64 (inactive).

`CC[C@]1(O)CC[C@H]2[C@@H]3CCC4=CCCC[C@@H]4[C@H]3CC[C@@]21C` [Ethylestrenol] was tested. Which “fiber score / MBP score” value ([1]; 1 µM) did it give?
Its value is 0.661.

What about the “fiber score / MBP score” value ([1]; 5 µM) of the same compound?
Its value is 1.72.

What about the myelination ([2]; 1 µM) of the same compound?
The myelination was -13.8 (inactive).

And the myelination ([2]; 5 µM)?
The myelination was 204 (active).

For `CNCC(O)c1ccc(O)cc1` (stereo unspecified) [Synephrine], which “fiber score / MBP score” value ([1]; 1 µM) is on record?
Its value is 0.822.

What about the “fiber score / MBP score” value ([1]; 5 µM) of the same compound?
The value was 0.702.

And the myelination ([2]; 1 µM)?
Its myelination is -6.47 (inactive).

What about the myelination ([2]; 5 µM) of the same compound?
Its myelination is -10.5 (inactive).

With `C[N+]1(CCC(C(N)=O)(c2ccccc2)c2ccccc2)CCCCC1` [Fenpiverinium] as the compound, how does the “fiber score / MBP score” value ([1]; 1 µM) read?
Its value is 1.01.

And the “fiber score / MBP score” value ([1]; 5 µM)?
The value was 1.19.

What about the myelination ([2]; 1 µM) of the same compound?
Its myelination is 4.83 (inactive).

And the myelination ([2]; 5 µM)?
Its myelination is 191.

`COC(=O)N1CCN(C(=O)Cc2ccc(Cl)c(Cl)c2)C(CN2CCCC2)C1` (stereo unspecified) was tested. Which “fiber score / MBP score” value ([1]; 1 µM) did it give?
Its value is 0.594.

And the “fiber score / MBP score” value ([1]; 5 µM)?
The value was 0.389.

What about the myelination ([2]; 1 µM) of the same compound?
The myelination was -13 (inactive).

What about the myelination ([2]; 5 µM) of the same compound?
The myelination was -22.4 (inactive).

For `CC(NC(C)(C)C)C(=O)c1cccc(Cl)c1` (stereo unspecified) [Bupropion], which “fiber score / MBP score” value ([1]; 1 µM) is on record?
Its value is 0.583 ± 0.43.

What about the “fiber score / MBP score” value ([1]; 5 µM) of the same compound?
Its value is 0.467 ± 0.35.

And the myelination ([2]; 1 µM)?
Its myelination is -29.5 (inactive).

And the myelination ([2]; 5 µM)?
The myelination was -31.8 (inactive).

What does the source list for `Oc1ccc2c3c1O[C@H]1[C@@H](O)CC[C@@]4(O)[C@@H](C2)N(CC2CCC2)CC[C@]314` [Nalbufina]?
fiber score / MBP score ([1]; 1 µM): 0.796; fiber score / MBP score ([1]; 5 µM): 0.955; myelination ([2]; 1 µM): -19 (inactive); myelination ([2]; 5 µM): -7.9 (inactive)

What does the source list for `C[C@]12CC[C@H]3[C@@H](CCC4=CC(=O)CC[C@@]43C)[C@@H]1CC[C@@H]2O` [Testosterone]?
fiber score / MBP score ([1]; 1 µM): 0.988 ± 0.093; fiber score / MBP score ([1]; 5 µM): 0.928 ± 0.1; myelination ([2]; 1 µM): -4.77 (inactive); myelination ([2]; 5 µM): -15.4 (inactive)

Which results are given for `CCC(C(N)=O)N1CCCC1=O` (stereo unspecified) [Etiracetam]?
fiber score / MBP score ([1]; 1 µM): 0.904; fiber score / MBP score ([1]; 5 µM): 0.739; myelination ([2]; 1 µM): -28.6 (inactive); myelination ([2]; 5 µM): -27.5 (inactive)
